Data taken from PubChem BioAssay (EPA / NIEHS).
Active and inactive are the calls of the source. The calls were made as follows: active = hit-call score of the fitted dose curve at least 0.9, where 1 is the maximum; inactive = score below 0.9.

Assays:
[1] = read-out: TIMP metallopeptidase inhibitor 1 (TIMP1), TIMP1 (gene 7076); assay: BSK_hDFCGF_TIMP1: BioMAP Diversity Plus: hDFCGF Assay for TIMP metallopeptidase inhibitor 1 (TIMP1) Biomarker Activity (AID 2283062); conditions: primary human foreskin fibroblasts; actives raise or lower the signal
In short: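 Human skin fibroblasts (primary), hDFCGF system; compound exposure 24 h; TIMP-1 by ELISA; bidirectional fit vs DMSO negative control; overt cytotoxicity by SRB in parallel wells.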

[2] = read-out: Monokine induced gamma interferon (MIG), CXCL9 (gene 4283); assay: BSK_hDFCGF_MIG: BioMAP Diversity Plus: hDFCGF Assay for Monokine induced gamma interferon (MIG) Biomarker Activity (AID 2283063); conditions: primary human foreskin fibroblasts; actives raise or lower the signal
In short: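 Chemicals were added to primary human foreskin fibroblast cultures, which were sampled 24 h later. MIG levels were then quantified by ELISA and responses fitted in both directions relative to DMSO.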

[3] = read-out: Matrix Metallopeptidase 1 (MMP1), MMP1 (gene 4312); assay: BSK_hDFCGF_MMP1: BioMAP Diversity Plus: hDFCGF Assay for Matrix Metallopeptidase 1 (MMP1) Biomarker Activity (AID 2283064); conditions: primary human foreskin fibroblasts; actives raise or lower the signal
In short: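 Primary human foreskin fibroblasts exposed to chemicals for 24 h; MMP1 measured by ELISA. Cytotoxicity tracked by SRB staining in parallel cultures; bidirectional fit relative to DMSO.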

[4] = read-out: Vascular cell adhesion molecule 1 (VCAM1), VCAM1 (gene 7412); assay: BSK_hDFCGF_VCAM1: BioMAP Diversity Plus: hDFCGF Assay for Vascular cell adhesion molecule 1 (VCAM1) Biomarker Activity (AID 2283065); conditions: primary human foreskin fibroblasts; actives raise or lower the signal;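 as to AC50: VCAM-1 protein level quantified by ELISA after 24 h chemical exposure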
In short: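 Human foreskin fibroblast primary cells, chemical exposure 24 h; VCAM-1 by ELISA; bidirectional fit, DMSO = negative control/baseline.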

[5] = read-out: Plasminogen activator inhibitor-1 (PAI1), SERPINE1 (gene 5054); assay: BSK_hDFCGF_PAI1: BioMAP Diversity Plus: hDFCGF Assay for Plasminogen activator inhibitor-1 (PAI1) Biomarker Activity (AID 2283066); conditions: primary human foreskin fibroblasts; actives raise or lower the signal
In short: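 PAI-1 levels, determined by ELISA, served as the endpoint in human foreskin fibroblast cultures exposed to compound for 24 h, with DMSO as baseline.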

[6] = read-out: Intercellular Adhesion Molecule 1 (ICAM1), ICAM1 (gene 3383); assay: BSK_KF3CT_ICAM1: BioMAP Diversity Plus: KF3CT Assay for Intercellular Adhesion Molecule 1 (ICAM1) Biomarker Activity (AID 2283067); conditions: primary human keratinocytes with fibroblasts; actives raise or lower the signal
In short: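 ICAM-1 levels are measured by ELISA 24 h after dosing a primary human co-culture of keratinocytes and foreskin fibroblasts. Activity in either direction is fitted relative to DMSO vehicle.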

[7] = read-out: Interferon-gamma inducible Protein 10 (IP10), CXCL10 (gene 3627); assay: BSK_KF3CT_IP10: BioMAP Diversity Plus: KF3CT Assay for Interferon-gamma inducible Protein 10 (IP10) Biomarker Activity (AID 2283068); conditions: primary human keratinocytes with fibroblasts; actives raise or lower the signal
In short: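 ELISA read-out of IP-10 after 24 h chemical dosing of human skin primary co-culture (keratinocytes, foreskin fibroblasts). Gain or loss of signal relative to DMSO, bidirectional curve fit.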

[8] = BSK_KF3CT_SRB: Viability Assessment in the BioMAP Diversity Plus: KF3CT Assay (AID 2283069); conditions: primary human keratinocytes with fibroblasts;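 also: total protein by sulforhodamine B staining as a cytotoxicity measure; read 24 h after compound addition; fitted for both signal gain and loss against DMSO baseline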
In short: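 Human keratinocyte and foreskin fibroblast co-culture exposed to chemical for 24 h. Total protein measured in parallel cultures by 0.1% sulforhodamine B staining after 10% TCA fixation, read at 560 nm; bidirectional fit relative to DMSO.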

[9] = read-out: Interleukin-1 alpha (IL1a), IL1A (gene 3552); assay: BSK_KF3CT_IL1a: BioMAP Diversity Plus: KF3CT Assay for Interleukin-1 alpha (IL1a) Biomarker Activity (AID 2283070); conditions: primary human keratinocytes with fibroblasts; actives raise or lower the signal
In short: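 Primary human keratinocyte plus foreskin fibroblast co-culture, dosed and measured at 24 h in 96-well plates. IL-1a level quantified by ELISA; bidirectional fit relative to DMSO.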

[10] = read-out: TIMP metallopeptidase inhibitor 2 (TIMP2), TIMP2 (gene 7077); assay: BSK_KF3CT_TIMP2: BioMAP Diversity Plus: KF3CT Assay for TIMP metallopeptidase inhibitor 2 (TIMP2) Biomarker Activity (AID 2283071); conditions: primary human keratinocytes with fibroblasts; actives raise or lower the signal
In short: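 Keratinocyte–fibroblast co-culture, 24 h exposure; TIMP-2 ELISA, DMSO-normalised bidirectional fit. Parallel SRB (0.1%, TCA-fixed, 560 nm) total-protein staining gauges cytotoxicity.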

[11] = read-out: Transforming growth factor beta 1 (TGFb1), TGFB1 (gene 7040); assay: BSK_KF3CT_TGFb1: BioMAP Diversity Plus: KF3CT Assay for Transforming growth factor beta 1 (TGFb1) Biomarker Activity (AID 2283072); conditions: primary human keratinocytes with fibroblasts; actives raise or lower the signal
In short: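 Signal changes in either direction, relative to DMSO, define activity here. TGF-b1 is read by ELISA from a human keratinocyte-fibroblast co-culture 24 h post-dose.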

[12] = read-out: C-C motif chemokine 2 (Homo sapiens) (UniProt P13500); assay: BSK_KF3CT_MCP1: BioMAP Diversity Plus: KF3CT Assay for Monocyte Chemoattractant Protein 1 (MCP1/CCL2) Biomarker Activity (AID 2283073); conditions: primary human keratinocytes with fibroblasts; actives raise or lower the signal
In short: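 ELISA readout of MCP-1 after 24 h chemical dosing of a human skin primary co-culture of keratinocytes and foreskin fibroblasts. Activity was fitted in both directions against DMSO.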

[13] = read-out: Matrix Metallopeptidase 9 (MMP9), MMP9 (gene 4318); assay: BSK_KF3CT_MMP9: BioMAP Diversity Plus: KF3CT Assay for Matrix Metallopeptidase 9 (MMP9) Biomarker Activity (AID 2283074); conditions: primary human keratinocytes with fibroblasts; actives raise or lower the signal;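 as to AC50: MMP9 protein level quantified by ELISA in the co-culture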
In short: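 Human keratinocyte and foreskin fibroblast co-culture exposed to chemicals for 24 h; MMP9 biomarker measured by ELISA, bidirectional fitting relative to DMSO; cytotoxicity tracked by SRB total protein staining in parallel cultures.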

[14] = read-out: urokinase plasminogen activator (uPA), PLAU (gene 5328); assay: BSK_KF3CT_uPA: BioMAP Diversity Plus: KF3CT Assay for urokinase plasminogen activator (uPA) Biomarker Activity (AID 2283075); conditions: primary human keratinocytes with fibroblasts; actives raise or lower the signal
In short: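 Primary human keratinocyte/foreskin fibroblast co-culture exposed to chemical; uPA measured by ELISA at 24 h. Bidirectional fit versus DMSO, with parallel SRB total-protein staining for cytotoxicity.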

CD40, CD40 (gene 958) = assay: BSK_LPS_CD40: BioMAP Diversity Plus: LPS Assay for CD40 Biomarker Activity (AID 2283076); conditions: primary human HUVEC with PBMC; actives raise or lower the signal
In short: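 Cells were dosed, incubated 24 h, then assayed for CD40 by ELISA. Gain or loss of signal was analysed relative to DMSO controls. The culture paired human umbilical vein endothelium with peripheral blood mononuclear cells.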

[15] = read-out: E-selectin (Homo sapiens) (UniProt P16581); assay: BSK_LPS_Eselectin: BioMAP Diversity Plus: LPS Assay for Eselectin Biomarker Activity (AID 2283077); conditions: primary human HUVEC with PBMC; actives raise or lower the signal
In short: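 Primary human vascular co-culture (endothelium plus PBMC) was dosed with chemical, then E-selectin quantified by ELISA at 24 h. Endpoint values derive from bidirectional curve fitting relative to DMSO.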

[16] = read-out: Interleukin-8 (IL8), CXCL8 (gene 3576); assay: BSK_LPS_IL8: BioMAP Diversity Plus: LPS Assay for Interleukin-8 (IL8) Biomarker Activity (AID 2283078); conditions: primary human HUVEC with PBMC; actives raise or lower the signal
In short: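 Readout is IL-8 by ELISA, taken 24 h after compounds were added to LPS-stimulated endothelial/PBMC co-cultures. Both increases and decreases relative to DMSO control were scored through bidirectional fitting.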

[17] = BSK_LPS_SRB: Viability Assessment in the BioMAP Diversity Plus: LPS Assay (AID 2283079); conditions: primary human HUVEC with PBMC;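 also: total protein by sulforhodamine B absorbance as a cytotoxicity measure; measured one day after compound addition; fitted in both directions against DMSO so loss or gain of signal counts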
In short: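 Readout is SRB absorbance at 560 nm (0.1% stain, TCA-fixed parallel cultures) as a total-protein cytotoxicity measure. Cells: primary human umbilical vein endothelium plus peripheral blood mononuclear cells, 24 h after chemical exposure; DMSO served as baseline.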

[18] = read-out: Interleukin-1 alpha (IL1a), IL1A (gene 3552); assay: BSK_LPS_IL1a: BioMAP Diversity Plus: LPS Assay for Interleukin-1 alpha (IL1a) Biomarker Activity (AID 2283080); conditions: primary human HUVEC with PBMC; actives raise or lower the signal
In short: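 ELISA read-out of IL-1 alpha from a human primary vascular co-culture (endothelium plus PBMC) under LPS, sampled 24 hours post-dosing. Activity was fitted in both directions relative to DMSO controls.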

[19] = read-out: Monocyte Chemoattractant Protein-1 (MCP1), CCL2 (gene 6347); assay: BSK_LPS_MCP1: BioMAP Diversity Plus: LPS Assay for Monocyte Chemoattractant Protein-1 (MCP1) Biomarker Activity (AID 2283081); conditions: primary human HUVEC with PBMC; actives raise or lower the signal;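 as to AC50: secreted MCP-1 protein quantified by ELISA in culture supernatant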
In short: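 Human endothelial–PBMC co-cultures were dosed with chemical, then LPS-driven MCP-1 levels were quantified by ELISA at 24 h. Activity in either direction was fitted versus DMSO negative control.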

Measured: AC50

Sequence of E-selectin (Homo sapiens) (P16581 whole entry, looked up): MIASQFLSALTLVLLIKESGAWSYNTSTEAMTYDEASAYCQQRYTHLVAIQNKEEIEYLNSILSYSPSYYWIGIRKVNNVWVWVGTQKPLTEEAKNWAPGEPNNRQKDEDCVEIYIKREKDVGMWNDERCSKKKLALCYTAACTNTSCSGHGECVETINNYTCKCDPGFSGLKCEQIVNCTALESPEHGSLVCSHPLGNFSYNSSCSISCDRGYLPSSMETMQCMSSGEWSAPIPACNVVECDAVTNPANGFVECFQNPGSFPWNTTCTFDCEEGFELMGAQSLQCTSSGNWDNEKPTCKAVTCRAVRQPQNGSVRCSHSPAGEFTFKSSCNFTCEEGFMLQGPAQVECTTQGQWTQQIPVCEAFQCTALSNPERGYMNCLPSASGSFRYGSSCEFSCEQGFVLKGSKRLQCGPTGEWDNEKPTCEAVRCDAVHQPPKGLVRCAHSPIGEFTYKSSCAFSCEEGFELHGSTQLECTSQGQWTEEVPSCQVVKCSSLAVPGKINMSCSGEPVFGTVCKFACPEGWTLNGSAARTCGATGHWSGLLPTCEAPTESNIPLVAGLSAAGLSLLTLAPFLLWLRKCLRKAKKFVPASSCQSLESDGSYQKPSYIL

CN1CCN(c2ccccc2/C=C2\SCCN(c3ccc(Cl)c(Cl)c3)C2=O)CC1
active: [1] 33.7 µM | [2] 39 µM | [3] 38 µM | [4] 31.8 µM | [5] 9.63 µM | [6] 31.8 µM | [7] 28.5 µM | [8] 30.8 µM | [9] 30.6 µM | [10] 28.1 µM | [11] 29.1 µM | [12] 32.4 µM | [13] 26.8 µM | [14] 30.1 µM | CD40, CD40 (gene 958) 7.34 µM | [16] 20 µM | [17] 16.3 µM | [18] 20 µM
inactive: [15]

Oc1cccc(O)c1
not listed: [11] | [19]
inactive: all other assays above

CC(C)(C)c1ccc(O)c(C(C)(C)C)c1
active: [1] 11.5 µM | [2] 11.7 µM | [3] 11.3 µM | [4] 9.1 µM | [5] 10.3 µM | [6] 14.6 µM | [7] 14.2 µM | [8] 8.27 µM | [9] 9.23 µM | [10] 12 µM | [11] 8.63 µM | [12] 13.4 µM | [13] 9.23 µM | [14] 11.3 µM | CD40, CD40 (gene 958) 14 µM | [15] 13.3 µM | [16] 26.6 µM | [17] 17.7 µM | [18] 14.4 µM | [19] 26.7 µM

CCCCCCC(=O)O
not listed: [8]
inactive: all other assays above

Cc1cc(C)c(O)c(C)c1
inactive: all assays above

c1ccc2cc3c(ccc4ccccc43)cc2c1
inactive: all assays above

c1ccc2c(c1)Cc1ccccc1-2
inactive: all assays above

CCC(=C(c1ccc(O)cc1)c1ccc(OCCN(C)C)cc1)c1ccccc1
active: [1] 12.1 µM | [2] 13.7 µM | [3] 10.7 µM | [4] 10.7 µM | [5] 7.53 µM | [6] 12.3 µM | [7] 10.4 µM | [8] 8.81 µM | [9] 9.91 µM | [10] 10.5 µM | [11] 9.8 µM | [12] 10.2 µM | [13] 8.87 µM | [14] 11.8 µM | CD40, CD40 (gene 958) 7.71 µM | [15] 19.8 µM | [16] 13.3 µM | [17] 9.13 µM | [18] 8.66 µM

CC1=C(/C=C/C(C)=C/C=C/C(C)=C/C(=O)O)C(C)(C)CCC1
active: [1] 31.2 µM | [2] 31.8 µM | [4] 18.5 µM | [5] 20 µM | [6] 30.6 µM | [7] 25.6 µM | [8] 32.8 µM | [9] 33.6 µM | [10] 32.3 µM | [11] 30.1 µM | [12] 32.4 µM | [13] 32.6 µM | [14] 31.2 µM | CD40, CD40 (gene 958) 4.45 µM | [15] 6.18 µM
inactive: [16] | [17] | [18]

CC(C)(C)CC(C)(C)c1ccc(O)c(-n2nc3ccccc3n2)c1
active: [2] 7.74 µM | [4] 15.8 µM | [5] 11.3 µM | [13] 16.6 µM
inactive: all other assays above

NC(=O)N(O)[C@@H]1C=C[C@H](Oc2cccc(Oc3ccc(F)cc3)c2)C1
active: [4] 8.65 µM | [7] 20 µM | [17] 3.97 µM
inactive: all other assays above
